# Laboratory results: PubChem BioAssay (EPA / NIEHS)
# Inconclusive results are not listed. Activity calls are given as the source filed them. The calls were made as follows: active = hit-call score of the fitted dose curve at least 0.9, where 1 is the maximum; inconclusive = response in the unintended direction; inactive = score below 0.9.
# Biological target: Hepatocyte nuclear factor 4-alpha (Homo sapiens) (UniProt P41235)
# Test: ATG_HNF4a_TRANS: Attagene TRANS-FACTORIAL HepG2 Assay for human Hepatocyte Nuclear Factor 4 alpha (HNF4a) (AID 2282982)
# Details: HepG2 HNF4a transactivation reporter, mRNA readout
# Method: ATG_TRANS is a cell-based, multiplexed-readout assay that uses HepG2, a human liver cell line, with measurements taken at 24 hours after chemical dosing in a 24-well plate.ATG_HNF4a_TRANS is one of 30 assay component(s) measured or calculated from the ATG_TRANS assay. It is designed to make measurements of mRNA induction, a form of inducible reporter, as detected with fluorescence intensity signals by Reverse transcription polymerase chain reaction (RT-PCR) and Capillary electrophoresis technology.Data from the assay component ATG_HNF4a_TRANS was analyzed into 1 assay endpoint. This assay endpoint, ATG_HNF4a_TRANS, was analyzed in the positive analysis fitting direction relative to DMSO as the negative control and baseline of activity. Using a type of inducible reporter, measures of mRNA for gain-of-signal activity can be used to understand the reporter gene at the transcription factor-level as they relate to the gene HNF4A. Furthermore, this assay endpoint can be referred to as a primary readout, because this assay has produced multiple assay endpoints where this one serves a reporter gene function. To generalize the intended target to other relatable targets, this assay endpoint is annotated to the nuclear receptor intended target family, where the subfamily is orphan.
# Human liver HepG2 cells are transiently transfected with multiple reporter transcription units (MRTUs) in 6-well plates using FuGene 6 reagent (Roche; 3 ml FuGene/1 mg DNA). The MRTU constructs are regulated by a cis-regulating element (promoter). […] A major difference between the CIS and TRANS system is that in CIS activities of endogenous TFs are measured, whereas the TRANS assay evaluates changes in activities of exogenous, chimeric NR-Gal4 proteins. […] At the end of 24 hour incubation, total RNA was isolated using TriZol reagent (Invitrogen). The isolated RNA is then reverse-transcribed using oligo(dT) primer and Mo-MLV reverse transcriptase (Invitrogen) with DNAse I (Ambion) treatment for 30 min. The one-tenth of the produced cDNA was amplified by PCR using Taq DNA polymerase (Invitrogen) and two reporter sequence-specific primers. The PCR products were fluorescently labeled by primer extension with 6-arboxyfluorescein (6-FAM) 5'-labeled reporter sequence-specific primer (2 min at 95 C, 20 s at 68 C and 10 min at 72 C) and these products were digested with 5U of HpaI (New England Biolabs) for 2h at 37 C. The fragments were purified using Qiaquick PCR columns (Qiagen), analyzed on an ABI 3130xL genetic analyzer (Applied Biosystems) with peak positions identified by using a set of X-rhodamine (ROX)-labeled MapMarker1000 molecular weight standards (BioVentures). The raw capillary electrophoresis data was processed using Attagraph software (Attagene).
# Sequence of Hepatocyte nuclear factor 4-alpha (Homo sapiens) (P41235 whole entry, looked up): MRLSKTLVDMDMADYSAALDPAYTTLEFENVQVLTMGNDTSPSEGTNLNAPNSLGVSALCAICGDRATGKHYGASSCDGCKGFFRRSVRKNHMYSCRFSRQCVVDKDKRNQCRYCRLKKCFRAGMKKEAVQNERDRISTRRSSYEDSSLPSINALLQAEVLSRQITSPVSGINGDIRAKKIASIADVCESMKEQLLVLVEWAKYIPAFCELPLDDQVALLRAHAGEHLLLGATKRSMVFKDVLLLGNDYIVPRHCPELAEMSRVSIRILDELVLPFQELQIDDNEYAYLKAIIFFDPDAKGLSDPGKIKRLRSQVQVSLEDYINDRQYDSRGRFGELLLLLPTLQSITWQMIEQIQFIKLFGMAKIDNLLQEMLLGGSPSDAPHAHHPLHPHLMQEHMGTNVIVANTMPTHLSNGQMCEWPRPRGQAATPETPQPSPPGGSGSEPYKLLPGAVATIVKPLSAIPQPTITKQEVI
row,Structure (SMILES),outcome
1,Nc1ccc(S(=O)(=O)c2ccc(N)cc2)cc1,inactive
2,CCCc1cc(=O)[nH]c(=S)[nH]1,inactive
3,CCCCCCC(=O)OCC,inactive
4,O=C(O)CCCCC(=O)O,inactive
5,Cc1cc(=O)[nH]c(=S)[nH]1,inactive
6,CCCCCCCC=O,inactive
7,CC(=O)Oc1ccccc1C(=O)O,inactive
8,COc1cc(-c2nc(NC(=O)c3cc4cc(C)cc(C)c4n3CC(=O)O)sc2CCC2CCCCC2)c(OC)cc1Cl,inactive
9,CCCCN(CCCC)CCCC,inactive
10,COc1cc(/C=C/C(=O)CC(=O)/C=C/c2ccc(O)c(OC)c2)ccc1O,inactive
11,Oc1ccc2ccccc2c1N=Nc1ccccc1,inactive
12,CCCCCC(=O)O,inactive
13,Cc1ccc(C)c(O)c1C,inactive
14,c1cc(-c2ccncc2)ccn1,inactive
15,CCCCCCCCCCCC(=O)OC,inactive
16,CCCCCCCCCCCCCCCC,inactive
17,Cc1ccc(C(C)C)c(O)c1,inactive
18,Clc1cc(Cl)c(Cl)cc1Cl,inactive
19,Oc1ccc2c(c1)OC[C@@H](N1CCC(O)(c3ccc(F)cc3)CC1)[C@H]2O,inactive

row,Structure (SMILES),outcome
1,CCOc1ccc2c(c1)C(C)=CC(C)(C)N2,inactive
2,CNCc1cc(F)ccc1Oc1ccc(Cl)c(Cl)c1,inactive
3,CC1(C)NC(=O)NC1=O,inactive
4,O=C(OCCCCCOC(=O)c1ccccc1)c1ccccc1,inactive
5,NS(=O)(=O)c1cc2c(cc1Cl)NCNS2(=O)=O,inactive
6,CCCCCCOCCO,inactive
7,Cc1ccc(N(C)C)cc1,inactive
8,Cc1cc(NC(=O)C(=O)O)cc(C)c1Oc1ccc(O)c2c1CCC2,inactive
9,Cc1ccc(Cl)cc1,inactive
10,COc1cc(S(=O)(=O)O)c(C)cc1N=Nc1c(O)ccc2cc(S(=O)(=O)O)ccc12,inactive
11,Cc1c(C(=O)O)c(O)cc2c1C(=O)c1c(O)c([C@@H]3O[C@H](CO)[C@@H](O)[C@H](O)[C@H]3O)c(O)c(O)c1C2=O,inactive
12,CCCCCCCCCCC,inactive
13,CCCCOC(=O)CCCCCCCCC(=O)OCCCC,inactive
14,Nc1nc(N)c2nc(CNc3ccc(C(=O)N[C@@H](CCC(=O)O)C(=O)O)cc3)cnc2n1,inactive
15,CCCCCCCCCCCCCO,inactive
16,CCCCCCCCCCO,inactive
17,CN[C@H]1CC[C@@H](c2ccc(Cl)c(Cl)c2)c2ccc(S(N)(=O)=O)cc21,inactive
18,Nc1ccccc1N,inactive
